Screening results: PubChem BioAssay, several laboratories
An excerpt weighted towards active compounds, which were near 4.8% of everything screened.
tim23-1 inh = inhibits growth of tim23-1 mutant yeast; AID 463212; hit rate 1.3% among 330,000; inhibition, % at 20 µM; S. cerevisiae tim23-1 growth, BacTiter-Glo luminescence, 24 h;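 active = growth inhibition of the mutant yeast at or above 50%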;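 note: temperature-sensitive mutant grown at 25 °C; plate controls were DMSO-treated mutant yeast for no effect and medium wells lacking yeast for full effect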
NALP1 inh = blocks the NALP1 inflammasome reconstituted in yeast. S. cerevisiae NALP1/ASC/caspase-1 growth, X-gal OD620, 72 h. inhibition, % at 10 µM. hit rate 0.61% among 280,000. AID 2071; in the data active = inhibition mostly above about 24%, no sharp cut-off; inactive = mostly below about 32%
PfHsp90 yeast 2 = growth inhibition of yeast expressing Plasmodium Hsp90. S. cerevisiae expressing PfHsp90, BacTiter-Glo ATP, 48 h; yeast lacking PDR1 and PDR3 efflux regulators. inhibition, % at 9.4 µM. AID 504621. hit rate 0.32% among 310,000;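 active = every replicate shows inhibition above about 80%, whatever the replicate mean, limit read from the data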;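 note: 0% = DMSO neutral controls and 100% = 20 µM radicicol positive controls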
SKKanGAS inh = SKKanGAS growth inhibition | hit rate 1.3% among 300,000 | S. pyogenes SKKanGAS, kanamycin growth, BacTiter-Glo, 6 h | inhibition, % at 7.5 µM;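 active = mean replicate score, as percent of positive control median, at least 50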;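 note: strain carries kanamycin resistance gene driven by streptokinase promoter and grows in 40 µg/ml kanamycin; loss of luminescence reflects streptokinase promoter inhibition or plain growth inhibition; 0% = median of DMSO wells and 100% = positive control at its reference dose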
tim10-1 inh = inhibits growth of tim10-1 mutant yeast. inhibition, % at 20 µM. AID 463190. hit rate 2.2% among 330,000. S. cerevisiae tim10-1 ts strain growth, BacTiter-Glo, 24 h;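 active = inhibition of at least 40%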;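 note: mutant grown at 25 °C; 0% = DMSO wells with yeast and 100% = wells holding no yeast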
TIM10 inh = TIM10 yeast growth inhibition | S. cerevisiae TIM10 strain growth, BacTiter-Glo luminescence, 24 h | inhibition, % at 10 µM | hit rate 1.4% among 330,000;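 active = inhibition of 40% or more at the single tested concentration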;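 note: wild-type TIM10 isogenic control strain grown at permissive 25 °C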
tim10-1 conf = tim10-1 yeast growth inhibition, confirmed; shares compounds with tim10-1 inh; S. cerevisiae tim10-1 ts strain growth, BacTiter-Glo, 24 h; inhibition, % at 20 µM; hit rate 56% among 7,400;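 active = inhibition of yeast growth at or above a set limit in either of two repeat tests at 20 µM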;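 note: tim10-1 mutant grown at permissive 25 °C to find synthetic lethal compounds; 0% = DMSO yeast wells and 100% = medium wells without yeast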
The depositor's hits bear a star; nt = not tested or not shown.

SMILES | tim23-1 inh | NALP1 inh | PfHsp90 yeast 2 | SKKanGAS inh | tim10-1 inh | TIM10 inh | tim10-1 conf
CCOc1cc(/C=C2/C(=O)N(c3ccccc3)N=C2C)ccc1OC(=O)c1ccco1 | 14 | -4 | 12 | 8 | 40* | 25 | 26
C[C@H]1COC(=O)[C@@H](CC(=O)OC(C)(C)C)C/C=C\C[C@H](CC(=O)NCCO)C(=O)N1 | 5 | nt | 5 | nt | 0 | 0 | nt
CC1=NNC(=O)C1C(c1ccc(Cl)cc1)C(C#N)C#N (stereo not given) | 35 | 13 | nt | 2 | 25 | -4 | nt
CCOC(=O)C1(Cc2ccc(OC)cc2)CCN(C(=O)c2cc3ccccc3[nH]2)CC1 | 27 | 30 | 15 | 15 | 41* | 24 | 29
OCCN1CCN(CC/C=C2/c3ccccc3Sc3ccc(Cl)cc32)CC1 | 12 | nt | 4 | nt | 44* | 32 | 26
COc1ccc(C(=O)C(C)Sc2nnc(C3CC3)n2C2CC2)cc1 (stereo not given) | -5 | nt | -7 | nt | -20 | -11 | nt
COc1cccc(CN2CCN(C(=O)c3ccc(-c4ccccc4)cc3)CC2)c1OC | 31 | 17 | 0 | 0 | 44* | 39 | 27
Cc1cc(N2CCCCC2)nc(SCc2ccc(C#N)cc2)n1 | 39 | 8 | 10 | -3 | 47* | 33 | 28
COc1cccc(-c2nnc(SCN3C(=O)c4ccccc4C3=O)n2C)c1 | 32 | 18 | 13 | 0 | 42* | 35 | 33*
CC(=O)N(C(C)=O)C1=C(C#N)C2(CCCCC2)Cc2ccccc21 | 50 | 15 | -15 | 0 | 47* | 34 | 34*
C#CCOCCOCCOCCNc1nc(N2CCN(C(=O)[C@H](CCC(=O)O)n3cc(C(N)CC(C)C)nn3)CC2)nc(N2CCN(C(=O)[C@H](Cc3cc4ccccc4[nH]3)n3cc(C(N)CC(C)C)nn3)CC2)n1 (stereo not given in full) | 21 | 4 | -3 | -4 | 21 | 19 | nt
Cc1cccc(OCc2nc(-c3ccc(Br)o3)no2)c1 | 10 | -1 | nt | 6 | 7 | -17 | nt
O=C(NCCCSc1ccccc1)c1cc(Br)ccc1O | 42 | 2 | 94* | 7 | 46* | 16 | 19
Clc1ccc(Cn2c(-c3cccnc3Cl)nc3ccccc32)cc1 | 31 | 5 | 1 | 3 | 43* | 7 | 26
COc1cc2cnc(-c3ccccc3)c(-c3ccc(C(F)(F)F)cc3)c2cc1OC | 29 | nt | -15 | nt | -5 | -2 | nt
CCOC(=O)c1ccc2nc(NC(=O)c3ccco3)sc2c1 | 41 | -2 | 10 | 37 | 41* | 40 | 26
CC(C)OC(=O)c1cccc2c1C(=O)c1ccccc1-2 | 50 | 12 | -3 | -17 | 20 | -9 | nt
COc1ccc(/C(N)=N/OC(=O)CN(C)S(=O)(=O)c2ccc(C)cc2)cc1 | nt | 14 | -5 | nt | nt | nt | nt
COc1ccc(C(=O)c2cnc(/N=C/N(C)C)s2)cc1 | 15 | 24 | nt | -2 | 44* | 28 | 36*
CN(C)CCN(C(=O)/C=C/c1cccs1)c1nc2ccc(F)cc2s1 | 30 | 54* | -19 | 4 | 44* | 29 | 35*
CC(C)C[C@H](NC(=O)c1nc[nH]c1C(=O)N[C@@H](CC(C)C)C(=O)OCc1ccccc1)C(=O)OCc1ccccc1 | 15 | 16 | -11 | 33 | 6 | 10 | nt
Oc1c(Cl)cc(Cl)cc1/C=C/c1ccc2cccc(O)c2n1 | 30 | 4 | 20 | 102* | 43* | 26 | 33*
O=C(NCCCc1ccccc1)c1cc([N+](=O)[O-])ccc1Cl | 31 | 9 | -3 | -8 | 41* | 10 | 16
CC(C)CC(=O)Nc1c2c(nn1-c1ccc([N+](=O)[O-])cc1)CS(=O)(=O)C2 | 3 | 2 | 9 | -6 | 3 | 1 | nt
CC(C)COc1ccc(C(=O)CCN2CCCCC2)cc1 | 18 | 15 | 7 | -5 | 54* | -10 | -8
SMILES | tim23-1 inh | NALP1 inh | PfHsp90 yeast 2 | SKKanGAS inh | tim10-1 inh | TIM10 inh | tim10-1 conf
Cc1cccc(NS(=O)(=O)c2cccc([N+](=O)[O-])c2)n1 | 0 | 7 | 1 | 2 | -5 | 7 | nt
OC(COc1ccc2ccccc2c1Br)Cn1cnc(-c2ccccc2)c1 (stereo not given) | 8 | 28 | -25 | 56* | 43* | -6 | 44*
Cc1nc2ccc(Nc3nc4cc(S(=O)(=O)N5CCOCC5)ccc4o3)cc2s1 | 33 | 0 | 6 | 6 | 45* | 38 | 34*
O=C(NNC(=S)NC(=O)C12CC3CC(CC(C3)C1)C2)c1ccncc1 | 11 | 21 | 62 | 108* | 60* | 26 | -16
Cc1ccc(-n2c(=O)[nH]cc(C(=O)N3CCc4ccccc43)c2=O)cc1 | -1 | 6 | nt | 0 | 6 | -3 | nt
Cc1ccc(C)c(-c2nnc(NC(=O)c3ccco3)o2)c1 | 20 | nt | nt | -9 | 1 | -8 | nt
O=S(=O)(NCc1ccc(F)cc1)c1ccc2c(c1)OCCO2 | 37 | -20 | nt | -3 | 53* | 28 | 37*
Cc1ccc(C)c(-c2nc3ccc(N)cc3[nH]2)c1 | 0 | -2 | 71 | 11 | -7 | 21 | nt
COc1ccc(NC(=O)Cc2ccc(Cl)c(Cl)c2)cn1 | 23 | 6 | -26 | -1 | -11 | -6 | nt
CCN(CC)c1ccc(C2Nc3cccc4cccc(c34)N2)c(O)c1 | 29 | 2 | 2 | nt | 43* | 19 | 27
CCCCCCN(C(=O)CCCN1C(=O)NC(c2ccc(-c3ccccc3)cc2)C(C(=O)OCc2ccccc2)=C1C)C(C)C(=O)NCCCC (stereo not given) | 23 | nt | -1 | nt | 14 | -1 | nt
N/C(Cc1ccc([N+](=O)[O-])cc1)=N\OC(=O)Cc1ccccc1 | 15 | 22 | -1 | 0 | 51* | 14 | 41*
CCCCn1c(-c2csc3c2CCC(C)C3)n[nH]c1=S (stereo not given) | 39 | -30 | -7 | 1 | 51* | 20 | 25
[O-][n+]1c(/C=C/c2ccccc2)ccc2ccccc21 | 50 | 14 | 6 | 7 | 49* | 23 | 28
O=C(Nc1ccc2c(c1)nc1n2CCN(C2CCCCC2)C1)c1ccco1 | nt | nt | -4 | nt | nt | nt | nt
CCc1ccccc1NC(=O)CCc1c(C)nn(-c2ccc(N3CCOCC3)nn2)c1C | 10 | 7 | -62 | -10 | 62* | 12 | -9
CCn1c(CN2CCN(c3ccc(Cl)cc3)CC2)nc2ccccc21 | 36 | 8 | 39 | nt | 52* | 36 | 34*
Cc1ccc([N+](=O)[O-])cc1N1C(=O)CS/C1=N\NC(=O)c1cccnc1 | 2 | 21 | -2 | 2 | -4 | -1 | nt
C1CN(CC2COC(CN3CCOCC3)CO2)CCO1 (stereo not given) | nt | nt | -9 | nt | nt | nt | nt
O=C(Nc1nc2ccccc2n1CCN1CCOCC1)c1cn(-c2ccccc2)nc1-c1ccccc1 | 40 | 15 | -2 | 85* | 42* | 39 | 32*
